Assay results reported in the supplement of paper PMC12669032.

These molecules were tested on Roseburia intestinalis (assay: growth AUC relative to DMSO control (median of replicates) (fraction); higher = more growth (less inhibition), active = hit call of the paper). Details: 20 µM; 24 h;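 active = AUC reduced over 20% with Padj below 0.05 in at least 2 of 3 replicates; inactive = otherwise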.
How it was run: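 In round-bottom 96-well plates sealed with pierced gas-permeable seals, gut bacterial monocultures in mGAM were grown anaerobically at 37 °C from OD600 0.05 with 20 µM compound (1% DMSO). OD600 readings were taken hourly for 24 h, and the minimum OD was set to 0. Area under the growth curve was then normalised to the plate median of solvent-only wells, or to row and column medians on the industrial chemical plate. The value given is the median of three biological replicates grown on separate days.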

| SMILES | growth AUC |
| --- | --- |
| CC1(C)C(C=C(Cl)Cl)C1C(=O)OC(C#N)c1ccc(F)c(Oc2ccccc2)c1 (mixture of isomers) | 0.916 (inactive) |
| c1ccc2c(c1)cc1ccc3cccc4ccc2c1c34 | 1.13 (inactive) |
| CCc1cccc(C)c1N(C(=O)CCl)C(C)COC (centres undefined) | 1.07 (inactive) |
| CO/C=C(/C(=O)OC)c1ccccc1Oc1cc(Oc2ccccc2C#N)ncn1 | 0.961 (inactive) |
| O=C(NCCc1ncc(C(F)(F)F)cc1Cl)c1ccccc1C(F)(F)F | 0.987 (inactive) |
| CC(=O)CC(c1ccc(Cl)cc1)c1c(O)c2ccccc2oc1=O (centres undefined) | 1.04 (inactive) |
| CCOP(=S)(OCC)Oc1ccc(S(C)=O)cc1 (centres undefined) | 1.02 (inactive) |
| CCOP(=O)(NC(C)C)Oc1ccc(S(C)(=O)=O)c(C)c1 (centres undefined) | 1.09 (inactive) |
| Clc1cccc(C(Cl)(Cl)Cl)n1 | 1 (inactive) |
| COP(=O)(OC)Oc1ccc(S(C)(=O)=O)c(C)c1 | 1.02 (inactive) |
| Clc1ccc(C(c2ccc(Cl)cc2)C(Cl)(Cl)Cl)cc1 | 0.941 (inactive) |
| O=c1oc2ccccc2c(O)c1C(CC(O)c1ccc(-c2ccc(Br)cc2)cc1)c1ccccc1 (centres undefined) | 0.654 (active) |
| C[Si](Cn1cncn1)(c1ccc(F)cc1)c1ccc(F)cc1 | 0.853 (inactive) |
| CCCCN(CC)c1c([N+](=O)[O-])cc(C(F)(F)F)cc1[N+](=O)[O-] | 1.04 (inactive) |
| Cc1cc(Cl)ccc1OCC(=O)O | 1.02 (inactive) |
| O=C1c2ccccc2C(=O)N1SC(Cl)(Cl)Cl | 0.99 (inactive) |
| CCCCOCN(C(=O)CCl)c1c(CC)cccc1CC | 0.97 (inactive) |
| CN(C)C(CSC(N)=O)CSC(N)=O.Cl | 1.07 (inactive) |
| O=NN(CCO)CCO | 0.971 (inactive) |
| O=C(O)C(Cl)Cl | 1.02 (inactive) |

| SMILES | growth AUC |
| --- | --- |
| C1CCC(NC2CCCCC2)CC1.O=NO | 1 (inactive) |
| Oc1ccc(Cl)cc1Cc1cc(Cl)ccc1O | 0.64 (active) |
| Clc1cc(Cl)c(Cl)c(Cl)c1 | 0.91 (inactive) |
| CNC(=O)/C(=N/OC)c1ccccc1Oc1ccccc1 | 1.04 (inactive) |
| COC(=O)c1ccccc1CS(=O)(=O)NC(=O)Nc1nc(OC)cc(OC)n1 | 0.964 (inactive) |
| CNC(=O)O/N=C(\SC)C(=O)N(C)C | 0.997 (inactive) |
| O=[N+]([O-])c1ccc(Oc2ccc(Cl)cc2Cl)cc1 | 0.967 (inactive) |
| CCCCOC(=O)c1ccccc1C(=O)OCCCC | 0.953 (inactive) |
| O=C(NC(=O)c1c(F)cccc1F)Nc1ccc(Cl)cc1 | 0.983 (inactive) |
| COP(=S)(OC)Oc1ccc(S(C)=O)c(C)c1 (centres undefined) | 1.07 (inactive) |
| COP(=O)(OC)Oc1ccc(SC)c(C)c1 | 1.02 (inactive) |
| C=CC(N)=O | 1.01 (inactive) |
| CCOC(=O)Nc1cccc(OC(=O)Nc2ccccc2)c1 | 1.01 (inactive) |
| C=CCC1=C(C)C(OC(=O)[C@@H]2[C@@H](C=C(C)C)C2(C)C)CC1=O (some centres undefined) | 1.05 (inactive) |
| CNC(=O)Oc1cc(C)c(N(C)C)c(C)c1 | 0.962 (inactive) |
| CC(C)(COCc1cccc(Oc2ccccc2)c1)c1ccc(OC(F)(F)Br)cc1 | 1.05 (inactive) |
| OC(c1ccc(Cl)cc1)(c1cncnc1)c1ccccc1Cl (centres undefined) | 1 (inactive) |
| CCCSP(=O)(OCC)Oc1ccc(Br)cc1Cl (centres undefined) | 1.01 (inactive) |
| CCOP(=S)(OCC)SCSc1ccc(Cl)cc1 | 0.939 (inactive) |
